Columns and labels:
Details in all cases: concentration: 1 μM, replicates: in singlicate; n = 1
PIK3CD = system: PIK3CD
PIK3CG = system: PIK3CG
PIK4CB = system: T1, PIK4CB
T1 construct: gene PI4KB

PIKFYVE = system: PIKFYVE
PIM1 = system: PIM1
PIM2 = system: PIM2
PIM3 = system: PIM3
PIP5K1A = system: PIP5K1A
PIP5K1C = system: PIP5K1C
PIP5K2B = system: PIP5K2B
PIP5K2C = system: T2, PIP5K2C
T2 construct: gene PIP4K2C

PKAC-alpha = system: T3, PKAC-alpha
T3 construct: gene PRKACA

PKAC-beta = system: T4, PKAC-beta
T4 construct: gene PRKACB

PKMYT1 = system: PKMYT1
PKN1 = system: PKN1
PKN2 = system: PKN2
PLK1 = system: PLK1
PLK2 = system: PLK2
PLK3 = system: PLK3
PLK4 = system: PLK4
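Also: KINOMEscan kinase panel screen.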

| SMILES | %Inh (PIK3CD) | %Inh (PIK3CG) | %Inh (PIK4CB) | %Inh (PIKFYVE) | %Inh (PIM1) | %Inh (PIM2) | %Inh (PIM3) | %Inh (PIP5K1A) | %Inh (PIP5K1C) | %Inh (PIP5K2B) | %Inh (PIP5K2C) | %Inh (PKAC-alpha) | %Inh (PKAC-beta) | %Inh (PKMYT1) | %Inh (PKN1) | %Inh (PKN2) | %Inh (PLK1) | %Inh (PLK2) | %Inh (PLK3) | %Inh (PLK4) |
| --- | --- | --- | --- | --- | --- | --- | --- | --- | --- | --- | --- | --- | --- | --- | --- | --- | --- | --- | --- | --- |
| Fc1cccc(COc2ccc(Nc3ncnc4nn5ccccc5c34)cc2Cl)c1 [GW689066] | 0% | 0% | 0% | 0% | 0% | 0% | 0% | 40% | 43% | 7% | 32% | 0% | 8% | 0% | 0% | 0% | 0% | 0% | 0% | 0% |
| Cc1ccc(O)cc1Nc1cc(C(F)(F)F)nc2ccc(-c3ccncc3)cc12 [GW630823] | 0% | 0% | 0% | 0% | 4% | 3% | 11% | 0% | 0% | 0% | 0% | 10% | 0% | 9% | 0% | 0% | 0% | 1% | 0% | 0% |
| Cc1ccc(C)c(NC(=O)NCCNc2ccnc(Nc3ccc(F)cc3)n2)c1 [GSK1379878] | 0% | 0% | 0% | 0% | 0% | 0% | 0% | 41% | 48% | 15% | 25% | 0% | 0% | 0% | 0% | 0% | 4% | 0% | 0% | 0% |
| CCC(CC)(CC)n1cnc2c(N)ncnc21 [SKF-97620] | 22% | 5% | 40% | 33% | 0% | 6% | 5% | 30% | 9% | 0% | 0% | 11% | 14% | 2% | 0% | 0% | 45% | 32% | 21% | 7% |
| c1ccc(-c2ccc3c(-c4ccnc(Nc5ccc6c(c5)OCCO6)n4)cnn3n2)cc1 [GW818941] | 0% | 0% | 0% | 0% | 9% | 0% | 17% | 0% | 0% | 1% | 36% | 0% | 28% | 3% | 65% | 0% | 9% | 0% | 0% | 0% |
| CNc1nccc(-c2c(-c3ccc(F)cc3)ncn2C2CCN(C)CC2)n1 [SB-222903] | 0% | 0% | 0% | 9% | 1% | 0% | 0% | 36% | 0% | 0% | 90% | 1% | 17% | 0% | 0% | 0% | 0% | 0% | 4% | 0% |
| COc1cc2c(Nc3cccc(NC(=O)c4ccccc4)c3)ncnc2cc1OCCCN1CCOCC1 [GSK223810] | 0% | 0% | 0% | 0% | 0% | 0% | 5% | 0% | 26% | 2% | 0% | 100% | 0% | 7% | 8% | 0% | 0% | 3% | 0% | 17% |
| Oc1ccc2ncnc(Nc3ccc(OCc4ccccc4)cc3)c2c1 [GI262866] | 5% | 0% | 1% | 0% | 0% | 0% | 33% | 0% | 19% | 19% | 40% | 0% | 0% | 5% | 1% | 0% | 0% | 0% | 0% | 0% |
| COc1ccc(-c2oc3ncnc(N)c3c2-c2ccc(OC)cc2)cc1 [SB-589132] | 4% | 10% | 10% | 23% | 0% | 0% | 0% | 48% | 54% | 11% | 63% | 0% | 0% | 0% | 0% | 0% | 3% | 0% | 0% | 0% |
| Cl.c1ccc(Cn2ncc3cc(Nc4ncnc5ccccc45)ccc32)cc1 [GW273749] | 0% | 3% | 0% | 0% | 0% | 0% | 1% | 0% | 11% | 10% | 0% | 0% | 0% | 0% | 13% | 0% | 2% | 0% | 2% | 0% |

Source: paper PMC5540273 (PLoS ONE, 2017)
